This passage reports outcome and AC50 results from PubChem BioAssay (EPA / NIEHS).

Each structure is given as a SMILES string. Values joined by “and” are separate entries in the source; they are usually repeats but may differ in a detail not shown here. Equal values may be shown once. Inconclusive results are not listed. Active and inactive are the calls of the source. The calls were made as follows, unless noted: active = hit-call score of the fitted dose curve at least 0.9, where 1 is the maximum; inactive = score below 0.9.

The nature of test [1]: ACEA_ER_80hr: ACEA Biosciences xCELLigence Real-Time Cell Analysis on Estrogen Receptor Agonism for Proliferation (AID 2282667; active = hit-call score of the fitted dose curve at least 0.9, where 1 is the maximum). Particulars: T47D proliferation, impedance (xCELLigence), 80 h. The essentials: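 Estrogen-driven proliferation is captured as electrode impedance in T47D cells 80 h after compound addition. Test articles ran at 8 concentrations, 1:4 dilutions from 100 uM final, in two replicate plates.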

Test [2] in a line: APR_HepG2_CellCycleArrest_24hr: Apredica 24-hour HepG2 Assay for Cell Cycle Arrest (AID 2282905).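 Also: cell cycle arrest scored as ratio of 2N to 4N nuclear DNA content.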 The settings on record: imaging, actives raise or lower the signal. The essentials: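 Compounds (0.39 to 200 uM, final DMSO 0.5% v/v) are applied to HepG2 cells for 24 hours; cells are then fixed, permeabilized and nuclei labeled with Hoechst 33342. Automated imaging measures DNA content, and activity is fitted in both directions against DMSO.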

Test [3] is described as follows: APR_HepG2_NuclearSize_24hr: Apredica 24-hour HepG2 Assay for Nuclear Size (AID 2282907). Particulars: high-content imaging, actives raise or lower the signal. The method in brief: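 Nuclear size is measured by fluorescence high-content imaging of Hoechst-labelled HepG2 nuclei after 24 hr of treatment (0.39–200 uM, 0.5% DMSO). Cells are fixed in 3.7% formaldehyde before staining, and DMSO serves as the baseline for bidirectional curve fitting.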

Test [4] is described as follows: APR_HepG2_CellLoss_24hr: Apredica 24-hour HepG2 Assay for Cell Loss (AID 2282908).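 As to AC50: fit in both directions so a hit may be cell loss or gain.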 The settings on record: high-content imaging. The method in brief:
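Nuclear count serves as the viability measure: treated cells are fixed, permeabilized and labelled with Hoechst 33342, and six images per well are analysed to identify valid nuclei. Doses span 0.39–200 uM, and activity in either direction is scored against DMSO.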

A short description of test [5]: APR_HepG2_MicrotubuleCSK_24hr: Apredica 24-hour HepG2 Assay for Microtubule CSK Stabilty (AID 2282909). The settings on record: HepG2 microtubule cytoskeleton imaging, actives raise or lower the signal. The method in brief: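 Compounds were applied to HepG2 cells for 24 hours across 0.39–200 uM in duplicate, with final DMSO at 0.5% v/v. Fixed, permeabilized cells were labeled for alpha-tubulin and nuclei, and tubulin fluorescence was quantified by imaging, fitted bidirectionally against DMSO.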

The nature of test [6]: APR_HepG2_MitoticArrest_24hr: Apredica 24-hour HepG2 Assay for Mitotic Arrest (AID 2282910). Particulars: high-content imaging, actives raise or lower the signal. The essentials:
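HepG2, 24 hr dosing, 0.39–200 uM, 0.5% DMSO final. Formaldehyde-fixed, Triton-permeabilised, anti-phospho-histone H3 plus Hoechst. ArrayScan imaging at 20x; bidirectional fit vs DMSO baseline.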

A short description of test [7]: APR_HepG2_MitoMembPot_24hr: Apredica 24-hour HepG2 Assay for Mitochondrial Membrane Potential (AID 2282911). Particulars: imaging, actives raise or lower the signal. The essentials:
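Mitochondrial dye uptake (MitoTracker Red CMXRos, 250 nM, 30 min pre-fixation) in HepG2 after 24 hr compound exposure, 0.39–200 uM; ArrayScan images at 20x, activity fitted in both directions relative to DMSO.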

Test [8] in a line: APR_HepG2_MitoMass_24hr: Apredica 24-hour HepG2 Assay for Mitochondrial Mass (AID 2282912). The settings on record: high-content imaging, actives raise or lower the signal. The essentials: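 After 24 hr of treatment at 0.39 to 200 uM, HepG2 cells take up 250 nM MitoTracker Red CMXRos for 30 min and are then fixed with 3.7% formaldehyde. Per-well images are quantified, and any change in either direction is scored against solvent.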

Test [9] is described as follows: APR_HepG2_p53Act_24hr: Apredica 24-hour HepG2 Assay for p53 Activation (AID 2282913).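 Also: p53 protein immunofluorescence averaged per cell in HepG2 with Hoechst nuclei.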 Particulars: high-content imaging, actives raise or lower the signal. The method in brief: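 Following 24 hr dosing of HepG2 at 0.39–200 uM, the cells undergo formaldehyde fixation, Triton permeabilization and multiplexed antibody labeling that includes p53 (Cy5). Signal from the imaging is referenced to DMSO solvent controls.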

The nature of test [10]: APR_HepG2_CellCycleArrest_72hr: Apredica 72-hour HepG2 Assay for Cell Cycle Arrest (AID 2282914). Particulars: high-content imaging, actives raise or lower the signal. The method in brief: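 Using multiplexed high-content imaging, HepG2 nuclei stained with Hoechst 33342 (2 ug/mL) were analysed for DNA content after fixation and permeabilization. Treatment lasted 72 hr across 0.39–200 uM in duplicate with final DMSO 0.5% v/v; DMSO served as negative control.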

A short description of test [11]: APR_HepG2_CellLoss_72hr: Apredica 72-hour HepG2 Assay for Cell Loss (AID 2282915). The settings on record: high-content imaging. The method in brief: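 HepG2 cells exposed 72 h to compound at 0.39–200 uM (10 concentrations, duplicate) in 0.5% DMSO. Fixed with 3.7% formaldehyde and Hoechst 33342-stained. Imaged at 20x; nuclear count gives cell number, fitted bidirectionally versus DMSO.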

Test [12] is described as follows: APR_HepG2_P-H2AX_72hr: Apredica 72-hour HepG2 Assay for H2AX Phosphorylation (AID 2282916).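 Also: phospho-histone H2A.x immunostain intensity per cell marking DNA damage.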 Particulars: imaging, actives raise or lower the signal. The essentials:
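Human hepatoma HepG2 cells are dosed across ten concentrations (0.39 to 200 uM, 0.5% v/v DMSO) and incubated 72 hr. Phospho-histone H2A.x is then detected by antibody staining alongside c-Jun and Hoechst, and quantified by automated fluorescence imaging.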

Test [13] is described as follows: APR_HepG2_MitoMembPot_72hr: Apredica 72-hour HepG2 Assay for Mitochondrial Membrane Potential (AID 2282917). The settings on record: imaging, actives raise or lower the signal. The method in brief:
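HepG2 cells dosed 72 hr with compound at 0.39–200 uM in duplicate, 0.5% v/v DMSO final. Mitochondria stained with 250 nM MitoTracker Red CMXRos for 30 min before formaldehyde fixation, imaged by high-content fluorescence; bidirectional fit versus DMSO.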

The nature of test [14]: APR_HepG2_MitoticArrest_72hr: Apredica 72-hour HepG2 Assay for Mitotic Arrest (AID 2282918). Particulars: high-content imaging, actives raise or lower the signal. The essentials:
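Using high-content imaging of fixed HepG2 cells, phospho-histone H3 signal was measured following a 72 hr incubation with ten-point compound dilutions up to 200 uM. DMSO served as the negative control and baseline for bidirectional curve fitting.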

Test [15] can be described thus: APR_HepG2_MicrotubuleCSK_72hr: Apredica 72-hour HepG2 Assay for Microtubule CSK Stabilty (AID 2282919). Particulars: HepG2 microtubule cytoskeleton, high-content imaging, actives raise or lower the signal. The essentials:
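HepG2, 72 hr cmpd exposure, 0.39–200 uM (10 pts, duplicate), 0.5% DMSO. 3.7% formaldehyde fix, 0.5% Triton perm, anti-alpha-tubulin/Cy5 plus Hoechst. HCS fluorescence intensity; bidirectional fit vs DMSO baseline; taxol as positive control.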

Test [16] can be described thus: APR_HepG2_P-H2AX_24hr: Apredica 24-hour HepG2 Assay for H2AX Phosphorylation (AID 2282920). The settings on record: high-content imaging, actives raise or lower the signal. The method in brief: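 Human HepG2 liver cells, treated 24 hr with test chemicals (0.39–200 uM, final DMSO 0.5% v/v), are fixed and co-stained for phospho-H2A.x and c-Jun with Hoechst. Imaged intensity is fitted in both directions against DMSO controls.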

A short description of test [17]: APR_HepG2_StressKinase_72hr: Apredica 72-hour HepG2 Assay for Stress Kinase (AID 2282921). Particulars: HepG2 stress kinase (phospho-c-Jun) imaging, actives raise or lower the signal. The essentials: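 After a 72 h compound treatment spanning 0.39 to 200 uM, formaldehyde-fixed cells are labelled for phosphorylated c-Jun and nuclei, imaged by automated fluorescence microscopy, and activity is fitted in both directions relative to DMSO controls.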

The nature of test [18]: APR_HepG2_StressKinase_24hr: Apredica 24-hour HepG2 Assay for Stress Kinase (AID 2282922). The settings on record: HepG2 stress kinase (phospho-c-Jun) imaging, actives raise or lower the signal. The essentials:
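Read-out: phospho-c-Jun immunofluorescence (Cy3 secondary) quantified by high-content imaging at 20x, nuclei defined by Hoechst 33342. Human HepG2 liver cells dosed 24 hr, 0.39–200 uM, DMSO 0.5% v/v; gain or loss of signal fitted relative to DMSO.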

Test [19] can be described thus: APR_HepG2_p53Act_72hr: Apredica 72-hour HepG2 Assay for p53 Activation (AID 2282923).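 Also: average cellular p53 protein immunofluorescence intensity in HepG2 cells.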 Particulars: high-content imaging, actives raise or lower the signal. The method in brief: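 Imaging-based endpoint: after 72 hr compound exposure (up to 200 uM, 0.5% DMSO), fixed and permeabilized monolayers were labelled with anti-p53 antibody and imaged; signal change in either direction was fitted relative to DMSO controls.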

A short description of test [20]: APR_HepG2_MitoMass_72hr: Apredica 72-hour HepG2 Assay for Mitochondrial Mass (AID 2282924).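 Also: MitoTracker Red CMXRos stain intensity per cell imaged as mitochondrial mass.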 Particulars: high-content imaging, actives raise or lower the signal. The essentials: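 Read-out: MitoTracker Red fluorescence intensity from automated imaging (20x, six fields per well) in human HepG2 liver cells. Dosing ran 72 hr, 0.39–200 uM, 0.5% DMSO; bidirectional curve fitting versus DMSO baseline.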

`CN(C)C=O`: the call in [1], in [2], in test [3], in test [4], in test [5] and in test [6] was inactive. Besides, the molecule was classed as inactive in [7], in [8], in test [9], in test [10], in [11] and in test [12]. The outcome in [13], in [14], in [15], in test [16], in test [17] and in [18] was inactive. For the same molecule, the result in test [19] and in [20] was inactive.

In the case of `CCCCCCCCCCCCCC[N+](C)(C)C`, in test [1], the AC50 (in general, the concentration giving half of the maximal activity seen) was 128 nM (active) and 101 nM (active).

For `ClC1=C(Cl)C(Cl)(Cl)C(Cl)=C1Cl`, the result in [1], in [2], in test [3], in test [4], in test [5] and in test [6] was inactive. In addition, the outcome in test [7], in test [8], in test [9], in test [10], in [11] and in test [12] was inactive. The molecule was classed as inactive in [13], in test [14], in test [15], in test [16], in test [17] and in test [18]. For the same molecule, the result in [19] and in test [20] was inactive.

On to `Nc1cccc2c(N)cccc12`, for which the call in test [1], in test [2], in test [3], in test [5], in test [7] and in [8] was inactive. The molecule was called inactive in [10], in [15], in [18] and in test [20]. In addition, the AC50 in [4] was 51.8 µM (active); in test [6], 70.1 µM (active); in test [9], 96.2 µM (active); in test [11], 83.1 µM (active); in [12] it was 36.4 µM (active); in [13], 17.3 µM (active). Moreover, the AC50 in test [14] is 77 µM (active); in test [16] it was 42.9 µM (active); in [17], 39.9 µM (active); in test [19], 67.5 µM (active).

For `COCC(C)O` (stereo unspecified), the call in test [1], in test [2], in test [3], in [4], in test [5] and in test [6] was inactive. Besides, the outcome in test [8], in test [9], in [10], in test [11], in [12] and in test [13] was inactive. The outcome in [14], in test [15], in test [16], in test [17], in test [18] and in test [19] was inactive. Further, the molecule was called inactive in test [20]. In test [7], the AC50 is 0.0477 µM (active).

In the case of `CC(C)(C)c1cc(C(C)(C)C)c(O)c(C(C)(C)C)c1`, the results for the AC50 in test [1], in test [11] and in test [19] were 10.6 µM (active), 39.1 µM (active) and 0.357 µM (active), respectively. In addition, the result in test [2], in [3], in test [4], in test [5], in test [6] and in test [7] was inactive. In addition, the result in test [8], in [9], in test [10], in [12], in test [13] and in [14] was inactive. The molecule was classed as inactive in test [15], in test [16], in test [17], in [18] and in test [20].
